Test results taken from PubChem BioAssay (NCI).
The panel holds about 83,000 compounds, 20% with a hit somewhere; the sample as a whole holds those more often.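 In brief: 96-well plates, 48 h treatment, single concentration, percent growth endpoint.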 The source made the active and inactive calls. How the source made its calls: active means growth percent below 10; inactive means the rest.

Key:
Assay in all cases: NCI-60 one-dose screen, 48 h (100 = growth as untreated, 0 = no growth, -100 = all killed)
Conditions in all cases: 10 µM unless noted
SR leukemia = system: SR leukemia
RPMI-8226 leukemia = system: RPMI-8226 leukemia
OVCAR-5 ovarian = system: OVCAR-5 ovarian
OVCAR-4 ovarian = system: OVCAR-4 ovarian
SK-OV-3 ovarian = system: SK-OV-3 ovarian
IGROV1 ovarian = system: IGROV1 ovarian
OVCAR-3 ovarian = system: OVCAR-3 ovarian
HS 578T breast = system: HS 578T breast
NCI/ADR-RES ovarian = system: NCI/ADR-RES ovarian
T-47D breast = system: T-47D breast
BT-549 breast = system: BT-549 breast
MDA-MB-435 melanoma = system: MDA-MB-435 melanoma
SW-620 colon = system: SW-620 colon
MCF7 breast = system: MCF7 breast
HCT-116 colon = system: HCT-116 colon
HCC-2998 colon = system: HCC-2998 colon
KM12 colon = system: KM12 colon

Measured: growth

N#C/C(=N\Nc1ccccc1)C(=O)Nc1cc(-c2ccccc2)nn1-c1ccccc1
active: T-47D breast 9.7%
inactive: SR leukemia 62.3% | RPMI-8226 leukemia 18.5% | OVCAR-5 ovarian 72.2% | OVCAR-4 ovarian 22.1% | SK-OV-3 ovarian 31.3% | IGROV1 ovarian 30.6% | OVCAR-3 ovarian 12.4% | HS 578T breast 41.9% | NCI/ADR-RES ovarian 41.5% | BT-549 breast 16.2% | MDA-MB-435 melanoma 30.3% | SW-620 colon 20.2% | MCF7 breast 16.4% | HCT-116 colon 16.1% | HCC-2998 colon 40.7% | KM12 colon 36.8%

C=C1C(=O)O[C@H]2[C@H]1CC/C(CNC(=O)/C=C/c1cc(OC)c(OC)c(OC)c1)=C\CC[C@@]1(C)O[C@@H]21
inactive: OVCAR-5 ovarian 15.9% | OVCAR-4 ovarian 14.7% | SK-OV-3 ovarian 64.6% | IGROV1 ovarian 17.8% | HS 578T breast 24.2% | NCI/ADR-RES ovarian 76.7% | KM12 colon 38.8%
active: SR leukemia -13.8% | RPMI-8226 leukemia -5.59% | OVCAR-3 ovarian -57.5% | T-47D breast -65% | BT-549 breast -17.8% | MDA-MB-435 melanoma -60.3% | SW-620 colon -21.6% | MCF7 breast -8.09% | HCT-116 colon -65.6% | HCC-2998 colon -79%

Nc1ncc(-c2ccc3ncnc(N4CCc5cc(F)c(Cl)cc54)c3c2)cc1C(F)(F)F
active: SR leukemia -8.86% | IGROV1 ovarian -42.6% | HS 578T breast -4.39% | MDA-MB-435 melanoma 0.606% | MCF7 breast 8.11%
inactive: RPMI-8226 leukemia 16.4% | OVCAR-5 ovarian 20.8% | OVCAR-4 ovarian 33.4% | SK-OV-3 ovarian 31.9% | OVCAR-3 ovarian 31.7% | NCI/ADR-RES ovarian 19.5% | T-47D breast 20.4% | BT-549 breast 14.8% | SW-620 colon 38.2% | HCT-116 colon 21.3% | HCC-2998 colon 36.2% | KM12 colon 40.2%

COc1ccc(-c2cc(-c3ccc(Nc4nc(Nc5ccc(Cl)cc5)nc(Nc5ccc(Cl)cc5)n4)cc3)no2)cc1
inactive: RPMI-8226 leukemia 12.5% | OVCAR-5 ovarian 86% | OVCAR-4 ovarian 77.4% | SK-OV-3 ovarian 127% | IGROV1 ovarian 63.8% | OVCAR-3 ovarian 71.1% | HS 578T breast 90.2% | NCI/ADR-RES ovarian 81.8% | T-47D breast 70.7% | BT-549 breast 89.8% | MDA-MB-435 melanoma 71.3% | SW-620 colon 88.7% | MCF7 breast 60.6% | HCT-116 colon 53.3% | HCC-2998 colon 11.4% | KM12 colon 82%
active: SR leukemia 2.43%

CC1=NC(=S)NC(c2ccccc2)/C1=C1/CC(c2ccccc2O)NN1 (centres undefined)
inactive: SR leukemia 97.8% | RPMI-8226 leukemia 97.7% | OVCAR-5 ovarian 101% | OVCAR-4 ovarian 101% | SK-OV-3 ovarian 98.2% | IGROV1 ovarian 93.2% | OVCAR-3 ovarian 109% | NCI/ADR-RES ovarian 104% | T-47D breast 100% | BT-549 breast 99.6% | MDA-MB-435 melanoma 103% | SW-620 colon 100% | MCF7 breast 102% | HCT-116 colon 99.6% | HCC-2998 colon 113% | KM12 colon 104%

COc1ccc(-c2ccc(-c3ccc(C(=N)N)o3)o2)cc1
active: SR leukemia -4.13% | OVCAR-3 ovarian -27.8% | MDA-MB-435 melanoma -65.4% | HCT-116 colon -5.19% | HCC-2998 colon -48.7%
inactive: RPMI-8226 leukemia 14.3% | OVCAR-5 ovarian 38.4% | OVCAR-4 ovarian 58.8% | SK-OV-3 ovarian 35.8% | IGROV1 ovarian 57.1% | HS 578T breast 56.2% | NCI/ADR-RES ovarian 14.4% | T-47D breast 26.7% | BT-549 breast 59.6% | SW-620 colon 12.9% | MCF7 breast 10.4% | KM12 colon 11%

CCOC(=O)C#Cc1c(CC(=O)OCC)nnn1[C@H]1O[C@@H](CO)[C@@H]2OC(C)(C)O[C@@H]21
inactive: RPMI-8226 leukemia 45% | OVCAR-5 ovarian 93.9% | OVCAR-4 ovarian 88.4% | SK-OV-3 ovarian 94.4% | IGROV1 ovarian 98.3% | HS 578T breast 101% | NCI/ADR-RES ovarian 102% | T-47D breast 38.2% | BT-549 breast 87.3% | MDA-MB-435 melanoma 87.2% | MCF7 breast 11.5% | HCT-116 colon 65.2% | HCC-2998 colon 107% | KM12 colon 103%
active: SR leukemia 6.89% | OVCAR-3 ovarian 9.91% | SW-620 colon -19%

O=C(O)COc1ccc(F)cc1
inactive: SR leukemia 103% | RPMI-8226 leukemia 97.5% | OVCAR-5 ovarian 109% | OVCAR-4 ovarian 116% | SK-OV-3 ovarian 108% | IGROV1 ovarian 107% | OVCAR-3 ovarian 107% | HS 578T breast 128% | NCI/ADR-RES ovarian 101% | T-47D breast 104% | BT-549 breast 119% | MDA-MB-435 melanoma 108% | SW-620 colon 112% | MCF7 breast 95.8% | HCT-116 colon 103% | HCC-2998 colon 103% | KM12 colon 103%

CC(=O)O[C@H]1C[C@@]2(C)[C@@H](C[C@@H](O)[C@H]3[C@@]4(C)CC[C@H](N5CCCC5)[C@@H](C)[C@@H]4CC[C@@]32C)/C1=C(\CCC=C(C)C)C(=O)O
inactive: SR leukemia 24% | RPMI-8226 leukemia 88.1% | OVCAR-5 ovarian 102% | OVCAR-4 ovarian 101% | SK-OV-3 ovarian 100% | IGROV1 ovarian 105% | OVCAR-3 ovarian 101% | HS 578T breast 95.3% | NCI/ADR-RES ovarian 95.1% | T-47D breast 103% | BT-549 breast 101% | MDA-MB-435 melanoma 99.7% | SW-620 colon 96.2% | MCF7 breast 90.7% | HCT-116 colon 99.9% | HCC-2998 colon 104% | KM12 colon 102%

COc1ccccc1/C=C/C1=C(C)CCC(c2ccccc2OC)C1C (centres undefined)
inactive: OVCAR-5 ovarian 28.9% | OVCAR-4 ovarian 42.7% | SK-OV-3 ovarian 33.4% | HS 578T breast 11.1% | NCI/ADR-RES ovarian 18% | T-47D breast 61.9% | SW-620 colon 18.2%
active: SR leukemia -13.2% | RPMI-8226 leukemia -4.33% | IGROV1 ovarian -48.7% | OVCAR-3 ovarian -21.6% | BT-549 breast -16.3% | MDA-MB-435 melanoma -3.28% | MCF7 breast 7.88% | HCT-116 colon 2.8% | KM12 colon 6.67%

CC(CN)[C@@H]1CC[C@]2(CO)CC[C@]3(C)[C@H](CC[C@@H]4[C@@]5(C)CCC(NCCO)C(C)(C)[C@@H]5CC[C@]43C)[C@@H]12 (some centres undefined)
inactive: OVCAR-4 ovarian 77.3% | SK-OV-3 ovarian 100% | IGROV1 ovarian 71.4% | OVCAR-3 ovarian 53.1% | HS 578T breast 58.7% | NCI/ADR-RES ovarian 91.1% | T-47D breast 77.5% | BT-549 breast 64.7% | MDA-MB-435 melanoma 31% | KM12 colon 32.6%
active: SR leukemia -21.5% | RPMI-8226 leukemia 0.0868% | MCF7 breast 3.04% | HCT-116 colon 6.92% | HCC-2998 colon -26.8%

N/C(=N\c1nc2ccccc2s1)NC(=O)Nc1ccccc1
inactive: SR leukemia 15.7% | OVCAR-5 ovarian 51.7% | OVCAR-4 ovarian 73.8% | SK-OV-3 ovarian 51% | IGROV1 ovarian 58.8% | OVCAR-3 ovarian 28.4% | HS 578T breast 27.8% | NCI/ADR-RES ovarian 17.6% | T-47D breast 39.4% | BT-549 breast 49.5% | SW-620 colon 24.7% | MCF7 breast 16.6% | HCT-116 colon 17.1% | HCC-2998 colon 62.7% | KM12 colon 25.4%
active: RPMI-8226 leukemia 7.59% | MDA-MB-435 melanoma 2.22%

CNc1nc2ncc(-c3c(C)noc3C)cc2n1Cc1ccccc1
active: RPMI-8226 leukemia -2.96%
inactive: SR leukemia 27.9% | OVCAR-5 ovarian 67.5% | OVCAR-4 ovarian 53.6% | SK-OV-3 ovarian 21% | IGROV1 ovarian 63.6% | OVCAR-3 ovarian 47.2% | HS 578T breast 39.3% | NCI/ADR-RES ovarian 67.4% | T-47D breast 54.1% | BT-549 breast 60.2% | MDA-MB-435 melanoma 45.7% | SW-620 colon 71.8% | MCF7 breast 18.6% | HCT-116 colon 26% | HCC-2998 colon 63.4% | KM12 colon 62.1%

CC(C)=CC(=O)C1C(=O)c2ccccc2C1=O
inactive: SR leukemia 91.3% | RPMI-8226 leukemia 103% | OVCAR-4 ovarian 102% | SK-OV-3 ovarian 90.4% | IGROV1 ovarian 70.5% | OVCAR-3 ovarian 95.7% | HS 578T breast 102% | NCI/ADR-RES ovarian 108% | T-47D breast 97.3% | BT-549 breast 108% | MDA-MB-435 melanoma 98.9% | SW-620 colon 102% | MCF7 breast 93.4% | HCT-116 colon 103% | HCC-2998 colon 111% | KM12 colon 103%

CN1CCN(Cc2ccc(NC(=O)c3cncc(C#Cc4c(N)ncc5c(F)cccc45)c3)cc2C(F)(F)F)CC1
active: SR leukemia -49% | RPMI-8226 leukemia -26.5% | OVCAR-5 ovarian -33.3% | OVCAR-4 ovarian -59.1% | SK-OV-3 ovarian 2.69% | IGROV1 ovarian -69.4% | OVCAR-3 ovarian -84.8% | HS 578T breast -25.8% | NCI/ADR-RES ovarian -45.1% | T-47D breast -25.2% | MDA-MB-435 melanoma -83% | MCF7 breast -67.3% | HCT-116 colon -89.1% | HCC-2998 colon -11.9% | KM12 colon -72.9%
inactive: BT-549 breast 12.5%
